According to ChEMBL document CHEMBL1961873, “Compounds: GSK PKIS; Assays: Nanosyn kinase panel” (2012):
Several values for one entry are separate records, joined by “and”; a condition that tells them apart may be missing. Identical values can stand only once.

Columns and labels:
[1] = target: Tyrosine-protein kinase receptor UFO (Homo sapiens) (UniProt P30530); conditions: at 1 µM
[2] = target: Tyrosine-protein kinase Blk (Homo sapiens) (UniProt P51451); conditions: at 0.1 µM
[3] = target: Tyrosine-protein kinase Blk (Homo sapiens) (UniProt P51451); conditions: at 1 µM
[4] = target: T1, Cytoplasmic tyrosine-protein kinase BMX (Homo sapiens) (UniProt P51813); conditions: at 0.1 µM
T1 sequence (whole entry): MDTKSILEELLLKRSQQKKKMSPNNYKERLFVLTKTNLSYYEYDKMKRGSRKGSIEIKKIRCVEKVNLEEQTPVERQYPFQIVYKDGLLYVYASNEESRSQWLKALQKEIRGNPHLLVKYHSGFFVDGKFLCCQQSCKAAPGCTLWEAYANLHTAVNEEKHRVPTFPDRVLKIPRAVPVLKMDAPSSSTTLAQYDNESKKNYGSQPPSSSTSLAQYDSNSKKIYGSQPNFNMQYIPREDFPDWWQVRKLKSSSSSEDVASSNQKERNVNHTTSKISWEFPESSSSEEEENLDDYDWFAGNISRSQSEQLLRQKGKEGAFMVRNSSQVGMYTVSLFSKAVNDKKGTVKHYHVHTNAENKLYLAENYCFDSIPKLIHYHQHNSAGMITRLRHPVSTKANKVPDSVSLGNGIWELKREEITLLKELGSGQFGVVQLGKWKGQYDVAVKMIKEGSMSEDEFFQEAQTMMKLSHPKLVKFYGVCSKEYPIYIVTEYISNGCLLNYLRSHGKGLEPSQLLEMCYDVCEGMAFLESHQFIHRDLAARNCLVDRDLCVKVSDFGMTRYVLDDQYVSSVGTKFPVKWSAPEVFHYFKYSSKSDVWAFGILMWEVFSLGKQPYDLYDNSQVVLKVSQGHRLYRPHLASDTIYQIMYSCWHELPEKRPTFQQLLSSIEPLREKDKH

[5] = target: T1, Cytoplasmic tyrosine-protein kinase BMX (Homo sapiens); conditions: at 1 µM
[6] = target: Protein-tyrosine kinase 6 (Homo sapiens) (UniProt Q13882); conditions: at 0.1 µM
[7] = target: Protein-tyrosine kinase 6 (Homo sapiens) (UniProt Q13882); conditions: at 1 µM
[8] = target: Tyrosine-protein kinase BTK (Homo sapiens) (UniProt Q06187); conditions: at 0.1 µM
[9] = target: Tyrosine-protein kinase BTK (Homo sapiens) (UniProt Q06187); conditions: at 1 µM
[10] = target: Tyrosine-protein kinase CSK (Homo sapiens) (UniProt P41240); conditions: at 0.1 µM
[11] = target: Tyrosine-protein kinase CSK (Homo sapiens) (UniProt P41240); conditions: at 1 µM
[12] = target: T2, Discoidin domain-containing receptor 2 (Homo sapiens) (UniProt Q16832); conditions: at 0.1 µM
T2 sequence (whole entry): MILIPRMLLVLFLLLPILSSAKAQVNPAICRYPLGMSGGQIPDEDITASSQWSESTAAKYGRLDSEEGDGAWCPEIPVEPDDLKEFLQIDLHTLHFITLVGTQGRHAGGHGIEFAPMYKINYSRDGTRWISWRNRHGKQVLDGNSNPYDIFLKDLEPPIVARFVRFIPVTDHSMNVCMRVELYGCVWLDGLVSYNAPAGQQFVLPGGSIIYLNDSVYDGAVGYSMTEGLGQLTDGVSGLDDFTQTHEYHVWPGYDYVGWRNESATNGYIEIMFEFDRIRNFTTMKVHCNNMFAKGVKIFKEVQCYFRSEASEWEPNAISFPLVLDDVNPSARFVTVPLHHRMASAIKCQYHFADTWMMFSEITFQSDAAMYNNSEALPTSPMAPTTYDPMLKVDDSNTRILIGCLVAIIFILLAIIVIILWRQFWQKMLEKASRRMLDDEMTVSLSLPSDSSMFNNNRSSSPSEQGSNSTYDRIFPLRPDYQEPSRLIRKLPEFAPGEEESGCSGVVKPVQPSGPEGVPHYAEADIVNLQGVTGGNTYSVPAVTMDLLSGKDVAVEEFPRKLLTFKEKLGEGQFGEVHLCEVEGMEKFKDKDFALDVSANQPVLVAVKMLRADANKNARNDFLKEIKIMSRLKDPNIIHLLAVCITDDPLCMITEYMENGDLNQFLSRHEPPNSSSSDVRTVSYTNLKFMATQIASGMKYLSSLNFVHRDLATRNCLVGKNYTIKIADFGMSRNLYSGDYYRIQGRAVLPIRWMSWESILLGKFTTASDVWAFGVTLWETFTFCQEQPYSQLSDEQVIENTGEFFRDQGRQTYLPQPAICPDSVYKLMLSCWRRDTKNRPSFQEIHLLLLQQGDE

[13] = target: T2, Discoidin domain-containing receptor 2 (Homo sapiens); conditions: at 1 µM
[14] = target: Epidermal growth factor receptor (Homo sapiens) (UniProt P00533); conditions: at 0.1 µM
[15] = target: Epidermal growth factor receptor (Homo sapiens) (UniProt P00533); conditions: at 1 µM
[16] = system: Epidermal growth factor receptor (Homo sapiens), P00533 [L858R]; conditions: at 0.1 µM
[17] = system: Epidermal growth factor receptor (Homo sapiens), P00533 [L858R]; conditions: at 1 µM
[18] = system: Epidermal growth factor receptor (Homo sapiens), P00533 [L861Q]; conditions: at 0.1 µM
[19] = system: Epidermal growth factor receptor (Homo sapiens), P00533 [L861Q]; conditions: at 1 µM
[20] = system: Epidermal growth factor receptor (Homo sapiens), P00533 [T790M]; conditions: at 0.1 µM

Protein-tyrosine kinase 6 (Homo sapiens), sequence (Q13882 whole entry, looked up): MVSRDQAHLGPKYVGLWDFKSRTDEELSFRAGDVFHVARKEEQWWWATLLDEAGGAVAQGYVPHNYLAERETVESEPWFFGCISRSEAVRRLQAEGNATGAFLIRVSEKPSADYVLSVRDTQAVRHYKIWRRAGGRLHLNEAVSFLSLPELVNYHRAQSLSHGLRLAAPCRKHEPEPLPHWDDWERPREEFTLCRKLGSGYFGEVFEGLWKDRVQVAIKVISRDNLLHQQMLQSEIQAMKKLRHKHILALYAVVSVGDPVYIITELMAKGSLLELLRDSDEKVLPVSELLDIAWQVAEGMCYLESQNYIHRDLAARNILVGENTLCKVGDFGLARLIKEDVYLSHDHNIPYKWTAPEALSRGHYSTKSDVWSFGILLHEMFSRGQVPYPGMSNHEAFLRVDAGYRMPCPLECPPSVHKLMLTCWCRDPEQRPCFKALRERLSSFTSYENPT
Epidermal growth factor receptor (Homo sapiens), sequence (P00533 whole entry): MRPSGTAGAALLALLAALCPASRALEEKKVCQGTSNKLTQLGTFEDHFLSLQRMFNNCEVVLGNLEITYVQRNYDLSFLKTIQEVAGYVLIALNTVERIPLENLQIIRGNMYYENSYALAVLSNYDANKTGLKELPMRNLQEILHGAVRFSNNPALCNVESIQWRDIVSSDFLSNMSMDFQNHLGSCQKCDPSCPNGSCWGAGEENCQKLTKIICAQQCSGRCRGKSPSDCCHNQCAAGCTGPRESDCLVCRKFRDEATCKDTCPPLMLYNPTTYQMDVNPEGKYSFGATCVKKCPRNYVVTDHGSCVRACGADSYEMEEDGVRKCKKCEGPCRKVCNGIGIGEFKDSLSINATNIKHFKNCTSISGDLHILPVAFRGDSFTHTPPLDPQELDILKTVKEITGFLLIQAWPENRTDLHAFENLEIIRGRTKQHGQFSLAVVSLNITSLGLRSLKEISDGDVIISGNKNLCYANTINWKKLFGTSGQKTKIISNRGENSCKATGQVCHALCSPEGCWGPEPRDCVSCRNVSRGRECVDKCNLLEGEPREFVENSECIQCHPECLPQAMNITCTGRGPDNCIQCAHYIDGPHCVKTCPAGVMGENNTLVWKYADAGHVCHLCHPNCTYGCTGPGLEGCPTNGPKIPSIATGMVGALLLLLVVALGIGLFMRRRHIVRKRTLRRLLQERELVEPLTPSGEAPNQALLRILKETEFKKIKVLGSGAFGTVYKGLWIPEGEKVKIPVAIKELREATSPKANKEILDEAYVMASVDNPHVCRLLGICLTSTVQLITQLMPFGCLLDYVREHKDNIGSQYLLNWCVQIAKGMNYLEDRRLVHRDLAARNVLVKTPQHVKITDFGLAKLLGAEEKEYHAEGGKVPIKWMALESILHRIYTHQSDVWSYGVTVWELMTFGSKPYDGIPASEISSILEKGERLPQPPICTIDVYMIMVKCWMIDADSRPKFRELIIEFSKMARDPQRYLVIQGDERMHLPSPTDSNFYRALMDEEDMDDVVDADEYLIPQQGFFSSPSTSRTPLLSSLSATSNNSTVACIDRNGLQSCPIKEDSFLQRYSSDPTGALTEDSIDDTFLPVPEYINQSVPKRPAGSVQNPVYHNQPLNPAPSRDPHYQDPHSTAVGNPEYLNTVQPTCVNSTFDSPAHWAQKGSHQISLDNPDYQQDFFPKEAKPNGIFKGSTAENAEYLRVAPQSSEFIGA
Tyrosine-protein kinase receptor UFO (Homo sapiens), sequence (P30530 whole entry): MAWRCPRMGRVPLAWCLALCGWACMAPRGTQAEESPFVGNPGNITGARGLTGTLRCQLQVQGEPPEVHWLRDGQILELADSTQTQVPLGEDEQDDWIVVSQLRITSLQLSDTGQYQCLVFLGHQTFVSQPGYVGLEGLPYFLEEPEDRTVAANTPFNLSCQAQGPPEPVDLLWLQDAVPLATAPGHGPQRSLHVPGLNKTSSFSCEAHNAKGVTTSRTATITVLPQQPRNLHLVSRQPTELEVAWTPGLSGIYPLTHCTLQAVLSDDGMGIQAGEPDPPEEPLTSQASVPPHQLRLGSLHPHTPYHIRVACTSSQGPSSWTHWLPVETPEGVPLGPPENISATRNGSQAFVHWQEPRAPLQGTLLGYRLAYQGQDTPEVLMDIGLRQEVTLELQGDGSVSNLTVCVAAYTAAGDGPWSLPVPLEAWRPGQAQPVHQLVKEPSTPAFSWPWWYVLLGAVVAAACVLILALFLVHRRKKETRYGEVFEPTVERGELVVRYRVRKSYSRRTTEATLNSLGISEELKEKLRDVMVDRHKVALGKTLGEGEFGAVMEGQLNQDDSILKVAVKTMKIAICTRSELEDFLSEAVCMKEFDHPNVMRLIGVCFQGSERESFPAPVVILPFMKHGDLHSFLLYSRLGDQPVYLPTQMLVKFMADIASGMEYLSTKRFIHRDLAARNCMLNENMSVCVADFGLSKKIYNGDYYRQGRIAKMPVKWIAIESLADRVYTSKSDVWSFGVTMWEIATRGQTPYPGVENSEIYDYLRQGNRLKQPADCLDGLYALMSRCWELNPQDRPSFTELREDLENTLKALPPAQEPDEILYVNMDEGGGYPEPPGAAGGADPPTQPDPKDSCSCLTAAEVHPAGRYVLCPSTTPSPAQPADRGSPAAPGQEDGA
Tyrosine-protein kinase CSK (Homo sapiens), sequence (P41240 2-450 limits assumed): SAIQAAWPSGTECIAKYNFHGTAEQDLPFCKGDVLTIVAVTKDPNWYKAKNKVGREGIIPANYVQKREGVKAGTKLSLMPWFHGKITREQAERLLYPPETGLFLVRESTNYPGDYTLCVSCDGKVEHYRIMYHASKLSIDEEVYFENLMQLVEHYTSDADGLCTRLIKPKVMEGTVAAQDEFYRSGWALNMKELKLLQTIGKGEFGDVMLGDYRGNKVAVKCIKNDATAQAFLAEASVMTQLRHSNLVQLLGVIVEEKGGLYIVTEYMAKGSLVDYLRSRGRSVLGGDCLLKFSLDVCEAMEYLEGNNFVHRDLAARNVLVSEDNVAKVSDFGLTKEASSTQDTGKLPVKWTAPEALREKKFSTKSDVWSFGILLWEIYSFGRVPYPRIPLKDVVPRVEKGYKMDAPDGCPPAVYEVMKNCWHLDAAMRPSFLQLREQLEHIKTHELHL
Epidermal growth factor receptor (Homo sapiens), P00533 [L858R], sequence (P00533 whole entry L858R): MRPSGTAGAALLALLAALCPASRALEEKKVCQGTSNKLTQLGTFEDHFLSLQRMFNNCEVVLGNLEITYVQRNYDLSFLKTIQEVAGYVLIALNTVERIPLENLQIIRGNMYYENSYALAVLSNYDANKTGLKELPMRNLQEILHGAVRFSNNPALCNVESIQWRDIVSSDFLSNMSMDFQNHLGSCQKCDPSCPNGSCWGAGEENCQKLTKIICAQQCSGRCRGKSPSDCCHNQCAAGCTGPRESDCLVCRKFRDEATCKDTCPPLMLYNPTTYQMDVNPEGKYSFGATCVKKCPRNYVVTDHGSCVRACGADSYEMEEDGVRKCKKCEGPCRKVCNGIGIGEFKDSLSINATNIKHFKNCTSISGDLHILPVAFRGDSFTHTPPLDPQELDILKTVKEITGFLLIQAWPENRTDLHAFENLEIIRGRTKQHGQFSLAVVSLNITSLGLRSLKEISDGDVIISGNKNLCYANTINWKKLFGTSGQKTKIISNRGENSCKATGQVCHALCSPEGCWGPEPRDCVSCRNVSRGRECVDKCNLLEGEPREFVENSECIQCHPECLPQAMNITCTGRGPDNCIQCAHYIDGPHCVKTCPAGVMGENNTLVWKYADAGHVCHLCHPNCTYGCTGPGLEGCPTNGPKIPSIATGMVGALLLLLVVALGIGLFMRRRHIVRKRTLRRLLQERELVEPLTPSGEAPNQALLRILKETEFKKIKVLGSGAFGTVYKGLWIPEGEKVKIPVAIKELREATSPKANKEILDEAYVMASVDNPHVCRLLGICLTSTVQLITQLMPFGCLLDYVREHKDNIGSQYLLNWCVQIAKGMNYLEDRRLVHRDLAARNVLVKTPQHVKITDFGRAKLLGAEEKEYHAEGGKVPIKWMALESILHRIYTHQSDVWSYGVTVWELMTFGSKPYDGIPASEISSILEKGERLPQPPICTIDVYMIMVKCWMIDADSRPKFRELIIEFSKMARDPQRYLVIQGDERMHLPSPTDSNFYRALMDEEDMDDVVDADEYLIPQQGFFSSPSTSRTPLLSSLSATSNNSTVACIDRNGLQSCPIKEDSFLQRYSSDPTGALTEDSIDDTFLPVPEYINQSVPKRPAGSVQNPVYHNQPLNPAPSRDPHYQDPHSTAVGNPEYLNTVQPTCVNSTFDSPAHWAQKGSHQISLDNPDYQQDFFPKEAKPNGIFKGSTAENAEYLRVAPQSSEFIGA
Tyrosine-protein kinase Blk (Homo sapiens), sequence (P51451 2-505 limits assumed): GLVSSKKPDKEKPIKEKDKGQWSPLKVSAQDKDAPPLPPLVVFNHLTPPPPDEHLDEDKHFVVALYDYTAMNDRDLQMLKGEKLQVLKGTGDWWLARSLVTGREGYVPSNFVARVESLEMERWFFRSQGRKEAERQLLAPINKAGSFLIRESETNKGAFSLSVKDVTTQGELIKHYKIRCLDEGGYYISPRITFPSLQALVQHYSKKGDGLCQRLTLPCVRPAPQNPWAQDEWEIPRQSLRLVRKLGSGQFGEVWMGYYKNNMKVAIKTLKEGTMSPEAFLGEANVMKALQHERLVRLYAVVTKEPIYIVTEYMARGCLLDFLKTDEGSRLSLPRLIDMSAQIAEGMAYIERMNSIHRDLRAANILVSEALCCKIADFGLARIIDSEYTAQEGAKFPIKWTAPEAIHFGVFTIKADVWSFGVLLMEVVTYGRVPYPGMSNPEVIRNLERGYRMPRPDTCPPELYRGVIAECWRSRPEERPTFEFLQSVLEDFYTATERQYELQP

Compound | inhibition [1] | inhibition [2] | inhibition [3] | inhibition [4] | inhibition [5] | inhibition [6] | inhibition [7] | inhibition [8] | inhibition [9] | inhibition [10] | inhibition [11] | inhibition [12] | inhibition [13] [%] | inhibition [14] | inhibition [15] | inhibition [16] | inhibition [17] | inhibition [18] | inhibition [19] | inhibition [20]
COc1ccc(-c2nn3ncccc3c2-c2ccnc(Nc3ccc(F)c(F)c3)n2)cc1 | -3.4% | 3.7% | 7.65% | 6.68% | 6.9% | 9.68% | 46.2% | 0.77% | 0.68% | 4.89% | 8.37% | 4.41% | 34.7 | 1.6% | 9.46% | 3.72% | 21.4% | 3.55% | 10.2% | 3.23%
FC(F)(F)CNc1nccc(-c2cnn3ncccc23)n1 | -3.11% | 1.37% | 2.35% | 4.12% | 2.03% | -1.25% | 3.34% | 0.18% | 0.42% | 2.81% | 0.56% | 1.12% | 0.22 | 1.39% | 6.21% | 2.83% | 0.26% | 0.58% | 0.31% | -0.49%
Nc1nccc(-c2c(-c3ccc(F)cc3)ncn2C2CCNCC2)n1 | 8.06% and 1.45% | -1.45% and 0.8% | -0.17% and 2.22% | 1.14% and -5.53% | -1.15% and 0.2% | -3.88% and 1.44% | 2.01% and 4.41% | -0.49% and -0.93% | -0.59% and 0.22% | -4.42% and 4.09% | -3.76% and 3.13% | -1.68% and 1.35% | 0.32 | -0.4% and 2.01% | 5.66% and 6.46% | -0.59% and 2.85% | 6.1% and 10.9% | -3.23% and 1.91% | 1.42% and 4.42% | -2.84% and -2.65%
CNC(=O)c1cncc(/C=C/c2ccccc2C)c1 | -5.59% | 2.89% | 6.2% | 0.93% | 16.1% | 4.25% | 14.5% | 0.03% | 1.29% | 4.87% | 9.89% | 0.33% | 5.42 | 1.22% | 3.62% | 4.66% | 11.7% | 3.44% | 5.67% | 1.07%
CCn1c(-c2nonc2N)nc2cncc(C(=O)NCCNC)c21 | -6.19% | 3.13% | 5.42% | 3.81% | 5.15% | 2.42% | 5.45% | -1.55% | 0.11% | 3.43% | 4.95% | 1.54% | 2.38 | 0.28% | 5.41% | 4.66% | 6.79% | 4.01% | 2.21% | 2.41%
Fc1cccc(COc2ccc(Nc3ncncc3C#Cc3ccccc3)cc2Cl)c1 | -6.13% | 3.22% | 3.19% | -2.36% | 5.09% | 6.04% | 7.36% | 1.18% | 0.79% | 2.79% | 6.87% | 1.28% | 1.92 | 23.9% | 72.5% | 3.93% | 21.7% | 16.6% | 30.2% | 3.89%
COC(=O)Nc1nc2cc(Oc3ccc(NC(=O)Nc4ccccc4)cc3)ccc2[nH]1 | -3.64% | 2.65% | 3.63% | 3.17% | 3.73% | 1.45% | 2.78% | 0.55% | 0.58% | 4.95% | 1.41% | 77.2% | 81.4 | 0.9% | -0.33% | 0.78% | 4.35% | 1.19% | 1.08% | -1.39%
c1cnn2ncc(-c3ccnc(NCCCN4CCOCC4)n3)c2c1 | -4.37% | 1.7% | 2.58% | -0.07% | 2.01% | 2.34% | 3.25% | -1.19% | -2.44% | 5.75% | 1.9% | 2.03% | 1.44 | -0.42% | 0.23% | 3.41% | 1.28% | 1.28% | 0.79% | 0.73%
COc1cc2c(cc1Nc1nc(Nc3cccc(F)c3C(N)=O)c3cc[nH]c3n1)N(C(=O)CN1CCN(C(C)C)CC1)CC2 | 2.45% | -0.36% | -0.42% | 2.26% | 3.16% | -1.33% | 3.54% | -0.03% | -1.36% | -1.06% | -3.02% | -1.78% | -0.55 | 2.48% | 17.1% | -0.57% | 15.1% | 1.65% | 13.7% | 2.59%
COc1cc(N2CCN(C(C)C)CC2)ccc1Nc1nc(Nc2cccc3ncccc23)c2cc[nH]c2n1 | 5.43% | 0.1% | 2.64% | 5.26% | -0.89% | -1.05% | -2.93% | -0.29% | -0.05% | -1.28% | -2.41% | 4.81% | 8.24 | 1.36% | 2.64% | -1.25% | 3.3% | -0.92% | 0.99% | -1.02%
Fc1ccc(Nc2nccc(-c3c(-c4ccc(C(F)(F)F)cc4)nn4ncccc34)n2)cc1F | -7.82% | 2.43% | 2.03% | 0.77% | 5.09% | 3.39% | 0.92% | 1.62% | 0.94% | 1.84% | 0.02% | 0.84% | 1.01 | -6.64% | 2.88% | 4.49% | 2.96% | 2.39% | -0.05% | 2.44%
N#Cc1ccc2c(-c3ccnc(NC4CC4)n3)c(-c3ccc(F)cc3)nn2c1 | -4.53% | -1.08% | -3.55% | 1.17% | 2.56% | -1.17% | 2.88% | -0.25% | -2.34% | 1.65% | 3.45% | 4.32% | 15.8 | 1.52% | 13.8% | 5.89% | 41.3% | 1.64% | 12.9% | -0.38%
CC(C)c1ccc(-c2cc(-c3c[nH]nc3-c3ccccn3)ccn2)cc1 | 2.69% | 1.02% | 0.42% | -0.47% | 2.05% | -0.52% | 0.14% | -1.28% | -1.36% | 1.02% | -3.97% | 3.76% | 4.98 | 1.84% | 3.14% | 1.78% | 0.3% | 0.09% | -0.98% | -0.66%
